The full list was thinned out, with hits kept by preference.
p53null 39C kill: kills p53 null cells at the nonpermissive temperature. Potency, µM (titrated, usually from 46.1 µM), for inactives: at the highest dose activity, negative = cell killing, most hits filed as cytotoxic. H1299 p53-null (neo) cells, 39C, ATPlite viability, 24 h. hit rate 0.97% among 55,000;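 note: 0% = DMSO only and -100% = full killing by 100 µM tamoxifen; nearly all actives have a fitted effect of over 50% in size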
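Following overnight plating at 37C (600 cells/well), H1299-neo or H1299-p53A138V cells are dosed up to 46 uM. Incubation lasts 24 hr at 39C before ATP detection.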
p53null 32C tox: selectivity test: cytotoxicity in p53 null cells, permissive temperature; H1299-neo p53 null cells, ATP luminescence, 24 h, 32C; Potency, µM (doses to about 46.1 µM), for the others: at the top dose activity change, negative = cytotoxicity, actives largely listed as cytotoxic; hit rate 0.62% among 55,000; AID 903;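 note: 0% = DMSO only and -100% = full killing by 100 µM tamoxifen; nearly all actives have a fitted effect of over 55% in size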
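H1299-neo, 600 cells/well; overnight 37C; cpd up to 46 uM, 24 h at 32C; ATPlite luminescence after 20 min RT; normalized to DMSO (0%) and tamoxifen 100 uM (100% kill); Hill-fit AC50.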
NTMT1 inh: inhibitors of human N-terminal methyltransferase NTMT1; AID 1645870; Q9BV86; Potency, µM (series often up to 114 µM), without a hit: at the highest dose activity change, negative = inhibition, usual class: inhibitors; NTMT1 MTase-Glo SAH luminescence, purified enzyme; hit rate 2.5% among 59,000;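 note: plate controls were DMSO vehicle for no effect and no enzyme for full effect; nearly all actives have a fitted effect of over 65% in size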
Target sequence (Q9BV86 whole entry, looked up): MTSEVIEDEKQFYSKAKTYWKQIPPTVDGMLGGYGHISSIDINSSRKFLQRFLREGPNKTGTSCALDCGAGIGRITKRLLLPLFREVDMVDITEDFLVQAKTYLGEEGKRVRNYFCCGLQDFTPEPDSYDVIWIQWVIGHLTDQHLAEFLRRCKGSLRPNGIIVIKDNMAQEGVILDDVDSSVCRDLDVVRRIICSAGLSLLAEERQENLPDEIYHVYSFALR
OvCa metastasis: blocks SKOV3ip1 adhesion and invasion in omental model. hit rate 0.1% among 46,000. SKOV3ip1-GFP adhesion/invasion on 3D omental model, fluorescence. Potency, µM (top dose mostly 45.8 µM), for inactives: at the highest dose activity change, negative = inhibition, actives largely listed as inhibitors;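 note: plate controls were DMSO wells for no effect and tomatine positive control wells for full effect; nearly all actives have a fitted effect of over 65% in size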
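Adhesion/invasion was scored as fixed GFP-labeled SKOV3ip1 cell counts (488/509 nm), normalized to DMSO and tomatine controls. Cancer cells in serum-free medium, with four compound doses (0.36-46 umol/L), sat 2 hr at RT then 16 hr at 37 C on a 48 hr fibroblast/mesothelial/ECM culture.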
The depositor's hits bear a star; i = inactive; ? = inconclusive; . = no result shown; ! = not active in a repeat; [ ] = another dose, or the depositor's remark. Calls come from the whole dose curve; as a rule, active = well fitted curve in the direction sought with a large enough effect; inconclusive = small, poorly fitted or top-dose-only effect, or another doubt; inactive = no such curve, though single readings can be large; an effect the other way counts as inactive or inconclusive. Potency is the fitted concentration of half-maximal effect.

SMILES | p53null 39C kill | p53null 32C tox | NTMT1 inh | OvCa metastasis
CN[C@@H](C)C(=O)N[C@H](C(=O)N1CCC[C@H]1C(=O)Nc1sc(-c2ncco2)nc1-c1ccccc1)C1CCCCC1 | . | . | 12% | .
COC(=O)c1c(NC(=O)CCCOc2cccc(C)c2)sc2c1C(C(=O)OC)CC2 (stereo not drawn) | 10% | 6% | 14µM* | i
COc1ccc(NC(=O)Cn2c(SCc3ccc(F)cc3)nc3cccnc32)cc1OC | ? | ? | -2% | -9%
O=C(CC(Nc1ccc(F)cc1)c1ccccc1)c1ccccc1 (stereo not drawn) | -10% | . | . | .
CCOc1ccccc1NC(=O)c1nc(S(=O)(=O)Cc2cccc(C)c2)ncc1Cl | ? | 15% | -3% | i
O=C(CC(Nc1ccc(Cl)cc1)C(=O)O)c1ccccc1 (stereo not drawn) | 14µM* | ? | . | .
CC1(C(=O)O)CCC2(C)CCC3(C)C(=CC(=O)C4C5(C)CCC(OC6OC(C(=O)O)C(O)C(O)C6OC6OC(C(=O)O)C(O)C(O)C6O)C(C)(C)C5CCC43C)C2C1 (stereo not drawn) | . | . | 7% | .
CC(C)n1nc(-c2cc3cc(O)ccc3[nH]2)c2c(N)ncnc21 | . | . | 79µM*! | .
O=C(O)c1ccccc1C(=O)Nc1ccc(-c2ccccc2)cc1 | . | . | 8.6µM*! | 10%
Nc1ccccc1CNc1ccc(S(=O)(=O)Nc2nccs2)cc1 | . | . | 38% | .
COc1ccc(-n2c(=O)[nH]c3cc(C(=O)NCc4ccc(Cl)cc4)sc3c2=O)nc1OC | . | . | 21%[57.5 µM] | .
O=C(CSc1ncc(S(=O)(=O)c2ccc(Cl)cc2)c(=O)[nH]1)Nc1cccc(C(F)(F)F)c1 | 27% | -1% | ? | -6%
O=S(=O)(c1cccc(Cl)c1)N1CCN(S(=O)(=O)c2ccc3c(c2)OCCO3)CC1 | . | . | -5% | .
CC(O)(C#Cc1ccc2c(c1)N(c1nc(N)ncc1Cl)CC2)c1nccs1 (stereo not drawn) | . | . | 35µM* | 16%
O=C(Nc1ccc2oc(-c3cccnc3)nc2c1)c1ccc(-c2cccc(Cl)c2)o1 | -10% | 3% | 25µM* | -16%
O=C1CCCC2=C1C(c1[nH]ncc1Cl)NC(=NCCc1ccccc1)N2 (stereo not drawn) | . | . | -4% | .
COCCNCc1ccc(-c2cc3nccc(Oc4ccc(NC(=O)C5(C(=O)Nc6ccc(F)cc6)CC5)cc4F)c3s2)nc1 | . | . | -5%[57.5 µM] | .
Cc1ccc(-n2ncc(C(=O)NCCN3CCCC3)c2C2CCN(C(=O)OC(C)(C)C)CC2)cc1 | 0% | 4% | ? | i
CC(C)(C)OC(=O)NCCOCCOCCOc1cccc(-n2ncc3c2CCCC3NC(=O)c2ccccn2)c1 (stereo not drawn) | . | . | 3% | .
CC(C)c1ccc(S(=O)(=O)/N=C2/C=C(Sc3ncn[nH]3)C(=O)c3ccccc32)cc1 | . | 6.3µM* | . | .
COc1cc(/C=N\NC(=O)c2ccc3c(c2)OCO3)ccc1OCc1ccccc1 | . | . | 7%[57.5 µM] | .
Cc1ccc(Cl)cc1N1CCN(CCNC(=O)Nc2ccccc2Cl)CC1 | -5% | 11% | 89µM* | 112%
O=C(Nc1nnc(-c2cccs2)o1)c1ccc(Cl)cc1 | . | . | 7% | .
CCOc1ccc(/C=C/C(=O)Nc2sc3c(c2C(=O)OC)C(C(=O)OC)CC3)cc1 (stereo not drawn) | 17% | 7% | 10µM* | 3%
FC(F)(F)c1cccc(Nc2nc3nonc3nc2Nc2ccc(Cl)cc2)c1 | 13µM* | ? | 9% | 10µM*
SMILES | p53null 39C kill | p53null 32C tox | NTMT1 inh | OvCa metastasis
O=C(Nc1cccc(C(=O)N2CCCCC2)c1)c1nsc2ccccc12 | 10µM* | ? | ? | 1%
COc1cc(C)c(/C=C/C(C)=C/C=C/C(C)=C/C(=O)O)c(C)c1C | . | . | 79µM* | .
Cc1cc(=O)c2c(O)c3c(O)cc(=O)c4c3c3c(cc(O)c1c23)C(C)(C)C=4O | . | . | 3.5µM*! | -3%
CN1CC[C@@H](c2c(O)cc(O)c3c(=O)cc(-c4ccccc4Cl)oc23)[C@@H](O)C1 | . | . | 24µM*! | 17%
COc1cc(-n2cnc3cc(-c4ccc(Cl)cc4)sc3c2=O)ccc1OCCN1CCCC1 | . | . | -7%[57.5 µM] | .
Cc1cccc(CNc2ncnc3ccc(-c4cccc(C)c4)cc23)c1 | . | . | -1% | .
O=C(Nc1ccc(Br)cc1)c1ccc(F)c(S(=O)(=O)NC2CCCCCC2)c1 | 5% | 46% | 7% | ?
Cc1ccc(-n2ncc(C(=O)NCCN3CCC(Cc4ccccc4)CC3)c2C2CCN(C(=O)OC(C)(C)C)CC2)cc1 | 20µM* | ? | 89µM* | ?
O=c1cc(-c2ccccc2)oc2ccccc12 | . | . | 100µM* | .
Clc1ccccc1-c1ccc2ncnc(NCc3cccs3)c2c1 | . | . | 5% | .
CCCC(=O)c1cc(O)c(O)cc1O | . | . | 40µM* | .
CCc1nnc(NC(=O)c2nc(S(=O)(=O)Cc3ccc(C)cc3)ncc2Cl)s1 | 16µM* | ? | 2% | ?
Cc1ccc(C)c(N2CCN(CCCNC(=O)c3cnn(-c4ccc(F)cc4)c3C3CCN(C(=O)OC(C)(C)C)CC3)CC2)c1 | 25µM* | 22% | -1% | -15%
COc1cc2c(Oc3ccc4[nH]c(C)cc4c3F)ncnc2cc1OCCCN1CCCC1 | . | . | 45µM*! | 8%
CNC(=O)c1cc2c(s1)CCCCCC2 | -9% | -18% | . | .
COc1cccc(CSc2nc3n(n2)C(c2ccc(C(=O)O)cc2)C(C(=O)Nc2ccccc2)=C(C)N3)c1 (stereo not drawn) | -1% | 4% | 45µM* | i
CCN(CC)C(=O)c1ccc2c(c1)ncn2-c1cccc(C)c1 | . | . | 0% | .
O=C(Nc1cc(C(F)(F)F)cc(C(F)(F)F)c1)Nc1nnc(-c2ccncc2)s1 | . | . | 16% | .
CCOc1ccc(-c2cn3c(n2)sc2cc(C(=O)NCCCN(CC)CC)ccc23)cc1 | 4% | -3% | 40µM* | ?
CCOC(=O)c1ccc(NC(=O)CSc2nnc(CNC(=O)c3ccc(OC)cc3)n2CC)cc1 | ? | -9% | 79µM* | i
O=c1c(Nc2ccc(Br)c(Br)c2)c(Nc2nnc(-c3ccncc3)s2)c1=O | . | . | 79µM* | .
CCc1ccc(CNC(=O)C2CCCN(c3nnc(C)c4c(C)n(-c5ccccc5)nc34)C2)cc1 (stereo not drawn) | 16µM* | -24% | ? | ?
COC(=O)c1cccc(NC(=O)c2nsc3ccccc23)c1 | 7.1µM* | 3.2µM* | 45µM* | ?
COc1cc(C(=O)NC2CCN(C)CC2)ccc1Nc1ncc2c(n1)N(C1CCCC1)CC(F)(F)C(=O)N2C | . | . | 28µM* | .
CC1=C(C(=O)Nc2ccc(C)cc2)C(c2ccccc2Br)N=C(Nc2nc3ccccc3o2)N1 (stereo not drawn) | . | . | 19% | .
CSc1ccc(/C=C/c2nc3ccccc3n2S(=O)(=O)c2cccc(Cl)c2)cc1 | 4µM* | 3.2µM* | 6.3µM* | ?
COC(=O)c1ccc(NS(=O)(=O)c2ccc3[nH]c4c(c3c2)CCCCC4)cc1 | 16µM* | 36% | ? | i
O=C(O)c1cccc(-c2noc(-c3ccccc3C(F)(F)F)n2)c1 | . | . | -3% | .
O=C(O)c1c(Cl)c(Cl)c(Cl)c(Cl)c1-c1c2cc(I)c(=O)c(I)c-2oc2c(I)c(O)c(I)cc12 | . | . | 3.5µM* | -5%

Screens (PubChem BioAssay)
